# Only some compounds are listed: those with a hit (about 2% of all), similar ones and a draw of the others.
# Granule exo inh: lytic granule exocytosis inhibition | AID 651702 | inhibition, % at 10 µM | 360,000 tested, 0.66% active | TALL-104 LAMP-1 surface exposure, flow cytometry; cells stimulated with thapsigargin and PMA;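 active means inhibition above about 55%, limit read from the data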
# PG9 Ab binder: PG9 antibody binding by small molecule. TR-FRET gp120-PG9 antibody binding. inhibition, % at 6.7 µM. 360,000 tested, 0.43% active. AID 624416; in the data active means inhibition above about 8.5%
# Rev-erbA mod: Rev-erb alpha (human) modulation; P20393; Rev-erbα–FITC-DNA binding, fluorescence polarization, 90 min; activity, % at 10 µM; 370,000 tested, 0.79% active; AID 1259318;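 active means activity above about 14%, limit read from the data; passing the limit was not always enough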;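 further: 0% = DMSO wells with 35 nM protein and 100% = DMSO wells with 750 nM protein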
# Target sequence (P20393 whole entry, looked up): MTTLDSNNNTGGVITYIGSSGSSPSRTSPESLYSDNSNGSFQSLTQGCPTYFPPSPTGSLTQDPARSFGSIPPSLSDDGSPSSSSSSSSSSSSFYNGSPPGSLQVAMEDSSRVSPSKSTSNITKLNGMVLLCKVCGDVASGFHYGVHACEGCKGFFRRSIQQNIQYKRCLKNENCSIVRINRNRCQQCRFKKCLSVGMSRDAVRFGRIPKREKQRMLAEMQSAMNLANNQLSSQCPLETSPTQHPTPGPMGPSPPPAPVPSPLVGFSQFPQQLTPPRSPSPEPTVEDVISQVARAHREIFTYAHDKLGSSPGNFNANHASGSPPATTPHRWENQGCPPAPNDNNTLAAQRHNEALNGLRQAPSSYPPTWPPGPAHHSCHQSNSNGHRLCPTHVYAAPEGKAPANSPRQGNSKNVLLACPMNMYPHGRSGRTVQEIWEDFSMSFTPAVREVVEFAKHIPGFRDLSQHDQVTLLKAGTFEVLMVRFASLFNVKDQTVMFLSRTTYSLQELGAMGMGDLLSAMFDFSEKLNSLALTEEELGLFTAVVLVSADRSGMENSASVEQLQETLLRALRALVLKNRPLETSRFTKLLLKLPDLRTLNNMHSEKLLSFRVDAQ
# ABCB6 inh 2: human ABCB6 transporter inhibition | AID 602162 | K562-ABCB6 porphyrin accumulation, flow cytometry, 1 h; hits give low values | Q9NP58 | 360,000 tested, 0.19% active | fluorescence ratio to DMSO, % at 10 µM;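 active means fluorescence ratio to DMSO below 75%, the collection mean minus 3 SD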;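 further: signal is porphyrin accumulated inside mitochondria; 100% equals median channel fluorescence of DMSO control wells; lower ratio means ABCB6 inhibition with less porphyrin fluorescence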
# VLA-4 inh: inhibition in a human VLA-4 binding assay; P13612; VLA-4 expressing cells, ligand binding flow cytometry; inhibition, % (about 7 µM as worked out from the volumes in the protocol); 330,000 tested, 0.2% active; AID 2557; in the data active means inhibition above about 50%
# Exocytosis CP01: blocks lytic granule exocytosis | AID 651954 | TALL-104 cells, LAMP-1 externalization, flow cytometry; stimulated with PMA plus thapsigargin | inhibition, % at 10 µM | 1,500 tested, 11% active | shares compounds with Granule exo inh; in the data active means inhibition above about 60%;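 further: 0% = stimulated vehicle wells and 100% = unstimulated wells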
# Numbers without * were called inactive; · = no result shown.
SMILES,Granule exo inh,PG9 Ab binder,Rev-erbA mod,ABCB6 inh 2,VLA-4 inh,Exocytosis CP01
CN(C)C(=O)c1ccc(NC(=O)COC(=O)C2(c3ccccc3)CCCC2)cc1,76*,-1,-2,103,22,-5
COC(=O)/C=C1/SC(=NC(=O)c2ccc(Cl)cc2)NC1=O,8,-1,-3,96,-8,·
COc1ccc(Cn2c(SCc3ccccc3C)nc3cc(OC)c(OC)cc3c2=N)cc1,96*,2,2,90,-10,59
O=C(NCc1ccccc1)OC1CCC12CCC(c1ccccc1)CC2 (configuration not stated),·,·,6,·,·,·
C[C@@H](O[Si](c1ccccc1)(c1ccccc1)C(C)(C)C)[C@H]1C(=O)N[C@H](Cc2cn(S(=O)(=O)c3ccccc3)c3ccccc23)C(=O)N1C,·,·,3,·,·,·
CCOC(=O)[C@@H](NC(=O)[C@@H]1CC=C[C@@H]2CCN(Cc3ccc(Cl)cc3)C(=O)[C@@H]21)C(C)C,·,·,1,·,·,·
COc1ccc(NC(=O)c2cc([N+](=O)[O-])ccc2N2CCCCC2)cc1,68*,-3,-2,91,20,-13
CC(C)NC(=O)OC[C@H]1O[C@H](C#Cc2ccc(C(C)(C)C)cc2)C=C[C@H]1O,·,0,-5,·,·,·
COc1ccc(OC)c(S(=O)(=O)N(CC(=O)NC2CCC(C)CC2)c2cc(C)cc(C)c2)c1 (configuration not stated),·,·,-2,·,·,·
COc1ccc(NC(=O)C2CCN(C(=O)C3CC(=O)N(c4ccc(C)cc4)C3)CC2)c(OC)c1 (configuration not stated),69*,-4,-1,97,1,-14
O=S(=O)(CC(CN1CCCCC1)N1CCCCC1)c1ccc2ccccc2c1 (configuration not stated),68*,-1,-4,97,·,7
O=C(Nc1ccccc1-c1nnc(SCc2ccccc2)o1)c1ccccc1,67*,-1,5,98,-7,-10
CC(C)NC(=O)NC1CCN(CC(=O)Nc2ccc3c(c2)OCCO3)CC1,·,·,-9,·,·,·
Cc1ccc(NS(=O)(=O)c2ccc3c(c2)CC(=O)N3)c(C)c1,2,0,-2,100,2,·
Nn1c(SCc2cccc3ccccc23)nnc1-c1cc(-c2ccc(Cl)cc2)n[nH]1,·,·,-5,·,·,·
CCCCC[C@H](C)N1C[C@@H](COCc2ccccc2)Oc2cc(N3CC[C@H](N(C)C)C3)ccc2S1(=O)=O,75*,-2,2,98,·,24
COc1ccc(N2CCN(CCNS(=O)(=O)c3ccc(Br)s3)CC2)cc1,·,·,-1,·,·,·
Cc1nn(-c2ccccc2)nc1C(=O)Nc1ccccc1C(=O)NCC1CC1,·,1,4,·,·,·
CCOc1ccc(N(CC(=O)NCCOc2ccc(C)cc2)S(=O)(=O)c2ccccc2)cc1,0,-1,2,94,13,·
CCN(CC(=O)Nc1ccc(NC(C)=O)cc1)C(=O)/C=C/c1ccco1,-1,1,-3,102,9,·
Cc1cc(O)c(-c2cc(O)c(C)cc2O)cc1O,102*,-7,-3,102,26,23
COc1ccc(CNC2CCN(Cc3ccccc3)CC2)cc1,60*,-1,-3,97,0,-3
O=S(=O)(c1ccc(SCCO)nc1)N1CCOCC1,60*,0,1,95,2,-10
CN1CCN(c2ccc(NC(=O)c3cccc(OCc4ccccc4)c3)cc2)CC1,58*,-1,1,100,4,22
Cc1ccc2nc(C)c(CN3CCN(c4ccc([N+](=O)[O-])cc4Cl)CC3)n2c1,72*,-1,10,86,-17,-12
N#CCC[C@H]1CC[C@]2(CCCN(C(=O)C3CCCC3)C2)O1,·,·,3,·,·,·
C=CCN1[C@H](CO)[C@H](c2ccc(C#CC3(O)CCCC3)cc2)[C@@H]1C#N,·,·,-3,·,·,·
c1ccc2[nH]c(Cn3nnc4ccccc43)nc2c1,59*,-3,0,85,34,-5
CC(C)CN1C(=O)C[C@]2(C(=O)N(C)c3ccc(NC(=O)C(C)(C)C)cc32)C1c1ccccc1 (some centres not stated),·,·,-4,·,·,·
